The entries come from a sample that favours hits as a whole.
Tg IFNy HTS – inhibitors of Toxoplasma gondii growth with IFN-gamma; Toxoplasma gondii growth in IFN-gamma-treated host cells; hits give low values; activity change, negative = inhibition, % (no concentration beside the values); 3.8% of 69,000 active; AID 1259416; in the data active means activity change below about -70%, passing the limit was not always enough;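 further: host cells are HeLa cells infected with Toxoplasma gondii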
* hit, by the source's call.

SMILES	Tg IFNy HTS
COC(=O)c1c(NCc2ccccc2Br)c2cc(F)ccc2[nH]c1=O	-40
Nc1nc(-c2ccccc2)c(Br)c(=O)[nH]1	2
COc1ccc(OC(=O)c2cc(S(=O)(=O)N(C)Cc3ccccc3)cs2)cc1	-66
O=C(Nc1cccc(F)c1)NC1CCN(CC(=O)N2CCOCC2)CC1	113
CNc1nc(C)c(C(=O)N2CCN(Cc3nc4ccccc4c(=O)[nH]3)CC2)s1	4
COCC1(C(=O)N2CCN(CCc3ccncc3)CC2)CCC1	17
c1ccc(CSc2nnnn2-c2ccc3c(c2)OCO3)nc1	26
COc1ccc(-c2nnn(Cc3ccc(Cl)cc3)n2)cc1OC	7
CNC(=O)[C@@H](NC(=O)[C@H](CC(C)C)[C@H](O)C(=O)NO)C(C)(C)C	14
O=C(NCc1ccc2c(c1)OCO2)c1ccccc1C1CCNC1 (centres undefined)	-2
CC(C)Nc1ncnc2c1CCN(C(=O)CCc1ccccc1)CC2	-4
COc1ccc(CN2CCc3nc(N4CCOCC4)nc(NC4CC4)c3C2)cc1	0
COc1ccc(-c2nc(CCNC(=O)c3ccc(OC)cc3OC)cs2)cc1	42
C=CCS(=O)(=O)NCC1CCN(Cc2ccc(C)c(C)c2)C1 (centres undefined)	-3
Cc1oc(-c2ccccc2)nc1Cn1nnc(-c2nc(-c3cccc(Br)c3)no2)c1C	-6
Cn1c2c(c(=O)n1C)CN(S(=O)(=O)c1ccccc1)CCC2	-75*
Cc1oc(-c2ccc(Cl)cc2)nc1CN1CCCC(C(=O)NC2CCCCCC2)C1 (centres undefined)	-99*
CC(=O)O[C@H]1C(=O)[C@@]2(C)C([C@H](OC(=O)c3ccccc3)[C@]3(O)C[C@H](OC(=O)[C@H](O)[C@@H](NC(=O)c4ccccc4)c4ccccc4)C(C)=C1C3(C)C)[C@]1(OC(C)=O)CO[C@@H]1C[C@@H]2O (some centres undefined)	-79*
COc1cccc(OC)c1C(=O)NCCc1csc(-c2ccc(Cl)cc2)n1	35
CCOC(=O)c1noc2ncn(Cc3nc(-c4ccccc4C)oc3C)c(=O)c12	30
CCc1ccc2c(c1)cc(S(=O)(=O)c1ccccc1)c(=O)n2CC(=O)NC1CCCC1	-21
CCc1nc2ccc(NC(=O)CCN3Cc4ccccc4C3=O)cc2[nH]1	20
COc1ccc(-c2cc(-c3ccc4ccccc4c3)n(C)c2-c2ccc(F)cc2)cc1	-94*
Cc1cccc(NC(=O)c2nnn(Cc3nc(-c4ccccc4)oc3C)c2C)c1C	73
COCC1c2nnn(CC3CC3)c2CCN1Cc1cnn(C)c1 (centres undefined)	4
SMILES	Tg IFNy HTS
COc1ccc(-c2nc3c(s2)CN(C(=O)Nc2ccc(C)cc2C)CC3)cc1	53
CC(C)(C)CC(C)(C)NC(=O)C(Sc1ccccc1N)c1ccccc1 (centres undefined)	-88*
CCCNC(=O)N(C)C[C@@H]1Oc2cc(C#C[C@@H](C)O)ccc2S(=O)(=O)N([C@H](C)CO)C[C@@H]1C	51
O=C1CCC2(CCCN(S(=O)(=O)c3cccs3)CC2)N1 (centres undefined)	-2
CCOc1ccc(C(=O)NCCc2sc(-c3ccc(OC)cc3)nc2C)cc1	77
COC(=O)CN1C(=O)N(CCc2ccccc2)C2(CCN(Cc3ccncc3)CC2)C1=O	-38
O=C1c2cccc3cccc(c23)C(=O)N1Cc1ccco1	-27
COC(=O)C1=C(C)NC(C)=C(C(=O)OCCN(C)Cc2ccccc2)C1c1cccc([N+](=O)[O-])c1 (centres undefined)	16
COc1ccc(NC(=O)c2ccc(-n3c(C)ccc3C)cc2)c(OC)c1	14
COc1ccc2c(O[C@H]3CC4C(=O)N(C)CCCC/C=C\[C@@H]5C[C@@]5(C(=O)NS(=O)(=O)C5CC5)NC(=O)[C@@H]4C3)cc(-c3nc(C(C)C)cs3)nc2c1C (some centres undefined)	-74*
Cc1csc(NC(=O)CN2C(=O)CCc3cc(S(=O)(=O)N4CCC(C)CC4)ccc32)n1	-93*
CN1C(=O)c2cc(NC(=O)Cc3cccs3)ccc2OC[C@H]2O[C@@H](CC(=O)NCCc3ccncc3)CC[C@@H]21	5
CN1CCN2CCN(C(=O)CCCOc3ccccc3)CC2C1=O (centres undefined)	-35
O=C(NCCc1csc(-c2ccc(Cl)cc2)n1)c1ccccc1	-40
C#C[C@]1(O)CCC2C3CCc4cc(O)ccc4C3CC[C@@]21C (some centres undefined)	-77*
CN(C)S(=O)(=O)N1C[C@H]2C[C@H](C(=O)NCc3ccccc3)[C@@H](C1)O2	2
CCOc1ccc(-c2nc3c(s2)CN(C(=O)Nc2cc(C)ccc2C)CC3)cc1	-112*
CC(=O)N1CCC(c2nc(C)cc(NC(C)C)n2)CC1	2
CSc1sc(C(=O)Nc2cc(C(F)(F)F)cc(C(F)(F)F)c2)c2c1C=CCC2	-55
CN(C)C(=O)CN1CCC2(CCCN2Cc2cnn(C)c2)CC1	-55
CC(C)Oc1ccc(C(=O)NCCc2csc(-c3cccc(F)c3)n2)cc1	36
C[C@@H]1CN([C@H](C)CO)S(=O)(=O)c2ccc(-c3ccc(F)cc3)cc2O[C@H]1CN(C)Cc1ccccc1C(=O)O	32

Screening data from PubChem.
